DT40 TDP1 no CPT: qHTS for Inhibitors of human tyrosyl-DNA phosphodiesterase 1 (TDP1): qHTS in cells in absence of CPT | DT40 Tdp1-/- hTDP1 cells, no CPT, ATP luminescence, 48 h | Potency, µM (top dose mostly 46.2 µM), most hits filed as inhibitors | 420,000 tested, 15% active; also: nearly all actives have a fitted effect of over 55% in size
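Growth kinetics read by CellTiter-Glo luminescence after ≥48 hr at 37 °C. Cells: DT40 Tdp1-/- stably carrying human TDP1, 400 per well, compound exposure in the absence of CPT (DMSO vehicle).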
HepG2 tox: HepG2 cytotoxicity, counter-screen for TGF-b inhibitors; HepG2 CAGA-GFP viability, ATP luminescence, 18 h; Potency, µM (doses to about 46.1 µM), most hits filed as cytotoxic; 410,000 tested, 0.76% active
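CellTiter-Glo luminescence gave cytotoxicity after 18 hours at 37 degrees C. The cells were HepG2 CAGA-GFP in 1% FBS DMEM, stimulated with 500 pg/mL TGF-beta after compound addition. %Activity was normalised to no-cell wells (complete cell-killing) and DMSO (no toxicity), and curves were fitted and classified.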
TGFb SMAD3 inh: TGF-b pathway inhibition. 410,000 tested, 1.2% active. Potency, µM (series often up to 46.1 µM), usual class: inhibitors. AID 588855. HepG2 CAGA-GFP TGF-b/SMAD3 reporter, GFP fluorescence, 18 h; TGF-beta stimulated, 500 pg/mL final; also: nearly all actives have a fitted effect of over 65% in size
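Cell-based qHTS in HEPG2 carrying a CAGA-GFP Smad reporter; compounds added before 500 pg/mL final TGF-beta, 18 h incubation at 37 degrees C, GFP fluorescence quantified per cell by imaging cytometry.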
ASM inhibitor: inhibitors of human secretory acid sphingomyelinase; P17405; Potency, µM (doses to about 57.5 µM), most hits filed as inhibitors; 340,000 tested, 0.006% active; placental ASM, HMU-PC fluorogenic substrate, 60 min
Target sequence (P17405 47-631 limits assumed): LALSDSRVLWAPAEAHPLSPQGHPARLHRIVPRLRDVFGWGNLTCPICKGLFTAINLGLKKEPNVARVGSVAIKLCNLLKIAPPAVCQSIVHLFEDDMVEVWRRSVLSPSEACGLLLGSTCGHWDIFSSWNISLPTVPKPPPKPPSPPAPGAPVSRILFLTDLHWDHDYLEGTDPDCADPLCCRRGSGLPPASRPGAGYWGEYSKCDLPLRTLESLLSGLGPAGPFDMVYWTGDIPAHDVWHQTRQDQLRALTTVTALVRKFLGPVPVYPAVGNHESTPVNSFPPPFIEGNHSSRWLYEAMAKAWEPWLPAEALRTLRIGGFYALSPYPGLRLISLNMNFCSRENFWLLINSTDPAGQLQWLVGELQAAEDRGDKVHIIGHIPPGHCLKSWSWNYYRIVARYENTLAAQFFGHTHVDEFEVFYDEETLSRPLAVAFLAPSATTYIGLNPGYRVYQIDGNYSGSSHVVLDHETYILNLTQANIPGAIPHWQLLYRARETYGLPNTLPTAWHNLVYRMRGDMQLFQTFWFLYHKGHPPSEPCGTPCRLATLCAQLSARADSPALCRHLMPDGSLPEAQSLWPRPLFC
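Fluorescence read-out (Ex 386 nm, Em 447 nm) after stopping the reaction at pH 10. Enzyme: ASM from human placenta; substrate HMU-PC0, 9 uM final; 60 min, 37 °C. Compound preincubation 10 min, ambient temperature.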
IL1B secr inh: inhibitors of inflammasome signaling (IL-1 beta secretion); THP-1 LPS/ATP IL-1B secretion, AlphaLISA, 16 h; stronger effect = lower value; activity change, % at 57.5 µM; 360,000 tested, 4.7% active; AID 743279; in the data active = activity change below about -50%; inconclusive = mostly about -30% to -49%
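Secreted IL-1B measured by AlphaLISA bead assay after 16 h compound exposure of THP-1 cells; compounds (final up to 57.5 uM) added 1 h before LPS (250 ng/mL) and ATP (1.25 mM) stimulation; lower signal means less secretion.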
DT40 TDP1 CPT: DT40-hTDP1 cell growth loss with CPT | Potency, µM (titrated, usually from 46.2 µM), most hits filed as inhibitors | 420,000 tested, 12% active | chicken DT40 Tdp1-/-;hTDP1 cells + 20 nM CPT, ATP luminescence, 48 h; also: nearly all actives have a fitted effect of over 55% in size
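Cell growth measured by CellTiter-Glo luminescence after a minimum 48 h, 37 C compound exposure with 20 nM CPT in Tdp1-knockout DT40 cells stably expressing hTDP1, seeded 400/well; qHTS titration format.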
A number is an active result; n = inactive; u = inconclusive; x = no result shown; ! = a repeat was not active; [ ] = dose if it differs, or a comment. Shown are actives, neighbours in structure and some others; about 19% of the full set was active somewhere. Unless noted, calls follow the shape of the dose curve; as a rule, active = well fitted curve in the direction sought with a large enough effect; inconclusive = small, poorly fitted or top-dose-only effect, or another doubt; inactive = no such curve, though single readings can be large; an effect the other way counts as inactive or inconclusive.

SMILES | DT40 TDP1 no CPT | HepG2 tox | TGFb SMAD3 inh | ASM inhibitor | IL1B secr inh | DT40 TDP1 CPT
CSCCC(NC(=O)COc1ccccc1)C(=O)N1CCN(C(C)=O)CC1 (stereo unspecified) | n | n | n | x | n | n
CC1CCN(C(=O)CCc2ccc(Oc3cc([N+](=O)[O-])cc([N+](=O)[O-])c3)cc2)CC1 | u | n | u | n | -57 | u
CCOc1ccccc1C1CC(=O)Nc2cc3c(cc21)OCO3 (stereo unspecified) | n | n | n | n | n | n
N#Cc1ccccc1S(=O)(=O)N1CCN(C(=O)C2CCCCC2)CC1 | n | n | n | n | n | n
Nc1ccn(C2OC(CO)C(O)C2O)c(=O)n1 (stereo unspecified) | 0.0116µM! | x | x | x | x | 0.0164µM!
O=C(Nc1cccc(F)c1)c1ccccc1-c1ccccc1 | n | n | n | n | n | u
Nc1c(S(=O)(=O)c2cccs2)c2nc3ccccc3nc2n1Cc1ccc2c(c1)OCO2 | u | n | u | n | -66.7 | u
CCc1ccc(C(=O)NNc2ccc(Cl)cc2)cc1 | n | n | n | n | n | n
O=C(CCc1c[nH]c2ccccc12)N1CCN(S(=O)(=O)c2ccc([N+](=O)[O-])cc2)CC1 | u | n | n | x | n | u
COCCCNc1nc(N)c([N+](=O)[O-])c(N2CCCCCC2)n1 | n | n | n | n | n | n
COc1ccc(/C=N/n2cnc3c([nH]c4ccc(C)cc43)c2=O)cc1CN1CCCC1 | 7.3µM | n | u | u | -102 | 5.2µM
C[C@@H]1CN([C@@H](C)CO)C(=O)CCCn2nncc2CO[C@@H]1CN(C)C(=O)CCC(F)(F)F | n | n | n | x | n | n
C[C@@H]1C(=O)O[C@H]2[C@@H](O)[C@@]34[C@H]5CC(C(C)(C)C)[C@]36[C@@H](OC(=O)[C@@H]6O)O[C@@]4(C(=O)O5)[C@@]12O (stereo partly specified) | n | x | x | x | x | n
CC(C(=O)N1CCCCC1)N(C)CC(=O)Nc1ccc(Cl)cc1 (stereo unspecified) | 16.4µM | n | n | n | n | u
Cc1ccc(NC(=O)Cc2ccsc2)cc1Cl | n | n | u | n | n | u
CCN(CC)C(=O)Cn1c(=O)n(CCC(=O)Nc2ccc(F)cc2)c(=O)c2sccc21 | n | n | n | n | n | n
O=C(/C=C\c1cn(-c2ccccc2)nc1-c1ccccc1)Nc1nccs1 | u | n | u | n | n | 15µM
Cc1cc(C(=O)COC(=O)c2ccc([N+](=O)[O-])o2)c(C)n1CC1CCCO1 (stereo unspecified) | u | n | u | n | n | 23.1µM
Cc1nc2ccccc2n1C1CCN(CC(=O)Nc2ccccc2Br)CC1 | 13µM | n | u | n | -51 | u
Cc1ccc(S(=O)(=O)c2c(N)n(CCCO)c3nc4ccccc4nc23)cc1 | n | n | n | n | n | n
COC(=O)c1cc(NC(=O)c2cc(-c3ccc(C(F)(F)F)cc3)oc2C(F)(F)F)ccc1N1CCOCC1 | 21µM | n | u | u | n | u
Nc1ncnc(Nc2ccc(S(N)(=O)=O)cc2)n1 | n | n | n | n | n | n
CCOc1ccccc1C(=O)N(Cc1ccccc1)Cc1cc2cc3c(cc2[nH]c1=O)OCCO3 | 23µM | n | n | n | n | 26µM
Cc1cc(C)c(NC(=O)C(C)Sc2nc3ccc(N4C(=O)c5ccccc5C4=O)cc3s2)c(C)c1 (stereo unspecified) | 35µM | n | n | n | n | u
CCN1CCN(c2cc(C(C)C)nc3c(-c4ccccc4)c(C)nn23)CC1 | 21µM | n | u | n | x | 12µM
SMILES | DT40 TDP1 no CPT | HepG2 tox | TGFb SMAD3 inh | ASM inhibitor | IL1B secr inh | DT40 TDP1 CPT
COc1ccc(-c2csc(NC(=O)c3cc(=O)c4ccccc4o3)n2)cc1OC | 5.8µM | n | n | n | n | u
O=C(CCN1CCCCC1)c1ccccc1 | 13µM | n | u | n | n | 11µM
CCc1nc2ccc(C(=O)Nc3cccc(OC)c3)cn2c1N(C)CCCc1ccccc1 | u | n | u | x | -51 | u
CCC(C)N=CC1=C(O)CC(c2ccccc2)CC1=O (stereo unspecified) | n | n | n | n | n | n
c1ccc(CSc2ncccn2)cc1 | n | n | n | n | n | n
C=CCn1c(C)cc(C(=O)Cn2ncc(Cl)c(Cl)c2=O)c1C | 4.11µM | n | n | n | -102.4 | 5.8µM
CC1=CC(C)(C)N2C(=O)C3(C(C#N)=C(N)Oc4cc(O)ccc43)c3c(C)c(C)cc1c32 (stereo unspecified) | u | n | u | u | -73.3 | u
COc1ccc(CNC(=O)C2CCCN2c2nc(C)c3ccccc3n2)cc1 (stereo unspecified) | n | x | x | x | x | n[9.04 µM]
CCCCCCn1c(=O)n2n(c1=O)C[C@]1(OC(=O)NC3CC3)CN(S(=O)(=O)c3ccc(C)cc3)C[C@]1(O)C2 | 12µM | n | n | x | n | u
COc1cc(OC)c(S(=O)(=O)N2CCOCC2)cc1S(=O)(=O)N1CCOCC1 | n | n | n | n | n | n
CC(C)N(C(=O)[C@H]1C[C@H](CC(=O)NCCC2=CCCCC2)C(=O)N2CCc3c([nH]c4cc(-c5ccco5)ccc34)[C@]12C)C(C)C | u | n | u | u | -68.7 | u
CN(C(=O)c1ccc2c(Cl)c3c(nc2c1)CCC3)c1ccccc1F | 29µM | n | u | x | x | n
Nc1ccc2cccnc2c1 | n | n | n | x | x | u
COc1ccc(NC(=O)Cn2nnc(-c3nc(-c4ccncc4)no3)c2N)cc1OC | n | n | x | x | x | n
CCCc1ccc(OCc2ccc(C(=O)N3CCCC3)o2)cc1 | 21µM | n | u | n | n | u
Cc1ccc(CN2c3ccccc3-c3nc(SCC(=O)NCCc4ccccc4)ncc3S2(=O)=O)cc1 | u | n | n | x | x | u
CN1C(=O)C(=O)/C(=C(/O)c2ccc(Br)cc2)C1c1ccccc1F (stereo unspecified) | n | n | n | n | n | n
Cc1ccc(Nc2sc(C(=O)c3ccccc3)c(N)c2S(=O)(=O)c2ccccc2)cc1Cl | u | n | n | x | x | n
CCN(C[C@H]1N[C@@](CC)(C(=O)OC)[C@H]2C(=O)N(C)C(=O)[C@@H]12)C(=O)C1CCCCC1 | n | n | n | n | n | n
CCNc1oc(/C=C/c2ccc(OCC)cc2)nc1C#N | 8.2µM | n | u | n | n | 7.3µM
CCc1ncc(CN2CCCC(C(=O)Nc3cccc(-c4ccc(F)cc4)c3)C2)cn1 (stereo unspecified) | 16µM | n | n | x | n | 23µM

High-throughput results deposited in PubChem BioAssay by National Center for Advancing Translational Sciences (NCATS).
